Among the data in ChEMBL document CHEMBL2218924, “A broad activity screen in support of a chemogenomic map for kinase signalling research and drug discovery” (Biochem J, 2013) are residual activity values, retold here.

Assay [1] concerns the target T1, TGF-beta receptor type-1 (Homo sapiens) (UniProt P36897).
T1 sequence (whole entry): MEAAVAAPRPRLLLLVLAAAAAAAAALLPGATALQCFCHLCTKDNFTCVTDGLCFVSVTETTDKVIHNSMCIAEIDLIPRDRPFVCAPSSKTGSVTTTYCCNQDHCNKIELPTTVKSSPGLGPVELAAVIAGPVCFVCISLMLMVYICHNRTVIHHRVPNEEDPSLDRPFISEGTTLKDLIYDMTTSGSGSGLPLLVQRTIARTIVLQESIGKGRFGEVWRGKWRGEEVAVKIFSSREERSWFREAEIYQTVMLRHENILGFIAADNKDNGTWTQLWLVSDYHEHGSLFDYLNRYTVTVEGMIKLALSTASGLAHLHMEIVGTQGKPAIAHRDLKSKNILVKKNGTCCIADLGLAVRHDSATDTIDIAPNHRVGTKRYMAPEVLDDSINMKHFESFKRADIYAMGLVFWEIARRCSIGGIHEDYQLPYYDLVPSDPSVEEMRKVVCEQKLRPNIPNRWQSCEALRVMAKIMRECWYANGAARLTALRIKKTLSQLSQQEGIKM
To be noted: at 1 µM.

Assay [2] addresses T1, TGF-beta receptor type-1 (Homo sapiens). To be noted: at 10 µM.
Assay [3] deals with Insulin-like growth factor 1 receptor (Homo sapiens) (UniProt P08069). To be noted: at 1 µM.
Sequence of Insulin-like growth factor 1 receptor (Homo sapiens) (P08069 31-736 limits assumed): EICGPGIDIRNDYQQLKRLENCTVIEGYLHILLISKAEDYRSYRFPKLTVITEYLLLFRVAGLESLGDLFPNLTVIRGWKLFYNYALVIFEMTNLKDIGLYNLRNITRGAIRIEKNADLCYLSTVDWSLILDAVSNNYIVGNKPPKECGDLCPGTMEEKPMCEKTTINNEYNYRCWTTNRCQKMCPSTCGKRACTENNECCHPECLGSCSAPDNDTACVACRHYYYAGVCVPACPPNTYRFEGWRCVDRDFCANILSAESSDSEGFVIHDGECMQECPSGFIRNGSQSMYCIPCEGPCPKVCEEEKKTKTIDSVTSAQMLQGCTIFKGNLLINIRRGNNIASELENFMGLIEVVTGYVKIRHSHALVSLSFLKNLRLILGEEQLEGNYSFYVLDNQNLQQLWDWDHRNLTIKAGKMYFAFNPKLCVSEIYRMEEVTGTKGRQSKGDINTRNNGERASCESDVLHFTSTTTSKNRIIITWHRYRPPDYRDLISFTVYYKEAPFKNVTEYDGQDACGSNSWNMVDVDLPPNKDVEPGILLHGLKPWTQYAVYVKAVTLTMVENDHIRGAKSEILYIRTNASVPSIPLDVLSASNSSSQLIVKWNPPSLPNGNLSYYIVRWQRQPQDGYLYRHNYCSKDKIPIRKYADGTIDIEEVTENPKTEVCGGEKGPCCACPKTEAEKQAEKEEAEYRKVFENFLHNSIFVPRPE
Sequence of Insulin-like growth factor 1 receptor (Homo sapiens) (P08069 741-1367 limits assumed): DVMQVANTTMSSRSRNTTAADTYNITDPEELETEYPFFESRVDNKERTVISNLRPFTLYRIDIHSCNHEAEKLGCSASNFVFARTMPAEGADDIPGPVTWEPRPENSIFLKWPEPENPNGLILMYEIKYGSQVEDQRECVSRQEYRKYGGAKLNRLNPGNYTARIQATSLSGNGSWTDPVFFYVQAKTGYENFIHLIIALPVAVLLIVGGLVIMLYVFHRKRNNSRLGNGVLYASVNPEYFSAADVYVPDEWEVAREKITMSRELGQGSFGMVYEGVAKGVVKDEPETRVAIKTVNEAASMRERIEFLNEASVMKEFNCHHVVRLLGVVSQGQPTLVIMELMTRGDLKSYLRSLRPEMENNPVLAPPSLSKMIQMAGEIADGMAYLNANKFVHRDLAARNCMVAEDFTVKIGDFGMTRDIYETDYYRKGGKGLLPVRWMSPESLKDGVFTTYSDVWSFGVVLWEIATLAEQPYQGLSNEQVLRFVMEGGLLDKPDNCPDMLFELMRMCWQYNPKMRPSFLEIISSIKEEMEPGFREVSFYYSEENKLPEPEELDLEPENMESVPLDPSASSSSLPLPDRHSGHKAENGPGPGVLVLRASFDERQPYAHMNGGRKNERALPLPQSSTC
The target is the same in assay [4]. The conditions noted are these: at 10 µM.
For assay [5], the target named is T2, Inhibitor of nuclear factor kappa-B kinase subunit alpha (Homo sapiens) (UniProt O15111).
T2 sequence (whole entry): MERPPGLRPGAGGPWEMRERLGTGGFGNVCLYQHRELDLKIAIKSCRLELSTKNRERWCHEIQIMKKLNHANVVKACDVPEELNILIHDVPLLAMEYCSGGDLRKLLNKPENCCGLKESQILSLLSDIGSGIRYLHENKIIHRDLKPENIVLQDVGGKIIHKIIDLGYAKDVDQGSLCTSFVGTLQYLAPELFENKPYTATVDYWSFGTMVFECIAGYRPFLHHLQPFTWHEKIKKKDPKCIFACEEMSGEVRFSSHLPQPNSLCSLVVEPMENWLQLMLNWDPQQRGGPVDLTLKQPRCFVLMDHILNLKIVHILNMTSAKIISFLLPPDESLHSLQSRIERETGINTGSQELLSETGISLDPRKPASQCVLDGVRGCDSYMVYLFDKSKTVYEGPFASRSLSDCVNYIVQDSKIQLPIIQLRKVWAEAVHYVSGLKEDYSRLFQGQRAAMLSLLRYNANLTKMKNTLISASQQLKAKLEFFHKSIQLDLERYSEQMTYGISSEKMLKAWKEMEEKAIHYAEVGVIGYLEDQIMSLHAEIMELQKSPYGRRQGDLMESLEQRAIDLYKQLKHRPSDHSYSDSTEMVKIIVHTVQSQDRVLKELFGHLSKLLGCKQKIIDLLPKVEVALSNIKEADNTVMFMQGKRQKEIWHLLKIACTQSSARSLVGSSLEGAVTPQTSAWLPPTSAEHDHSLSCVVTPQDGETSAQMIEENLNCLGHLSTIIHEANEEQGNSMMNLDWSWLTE
The conditions noted are these: at 1 µM.

The target in assay [6] is T2, Inhibitor of nuclear factor kappa-B kinase subunit alpha (Homo sapiens). To be noted: at 10 µM.
The target in assay [7] is T3, Inhibitor of nuclear factor kappa-B kinase subunit beta (Homo sapiens) (UniProt O14920).
T3 sequence (whole entry): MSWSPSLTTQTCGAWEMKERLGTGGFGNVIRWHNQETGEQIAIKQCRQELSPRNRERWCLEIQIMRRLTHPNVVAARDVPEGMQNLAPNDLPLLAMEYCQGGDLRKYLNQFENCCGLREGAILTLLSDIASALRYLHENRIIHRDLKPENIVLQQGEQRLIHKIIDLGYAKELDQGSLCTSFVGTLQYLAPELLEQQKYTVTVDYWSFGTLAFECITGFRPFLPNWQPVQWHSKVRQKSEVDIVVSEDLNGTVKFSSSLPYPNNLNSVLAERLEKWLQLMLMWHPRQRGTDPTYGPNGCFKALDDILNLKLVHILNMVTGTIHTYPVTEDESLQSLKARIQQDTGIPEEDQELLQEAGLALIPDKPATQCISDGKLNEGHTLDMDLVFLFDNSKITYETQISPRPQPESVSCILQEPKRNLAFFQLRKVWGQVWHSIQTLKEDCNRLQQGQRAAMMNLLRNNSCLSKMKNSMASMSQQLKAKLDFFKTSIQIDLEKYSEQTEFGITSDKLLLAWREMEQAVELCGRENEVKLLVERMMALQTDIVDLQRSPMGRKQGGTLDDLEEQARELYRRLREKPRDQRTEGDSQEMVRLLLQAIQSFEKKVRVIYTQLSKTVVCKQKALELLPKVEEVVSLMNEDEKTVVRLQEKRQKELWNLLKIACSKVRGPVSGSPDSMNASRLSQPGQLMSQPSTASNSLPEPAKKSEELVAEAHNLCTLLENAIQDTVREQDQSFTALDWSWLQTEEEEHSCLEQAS
The conditions noted are these: at 1 µM.

The target of assay [8] is T3, Inhibitor of nuclear factor kappa-B kinase subunit beta (Homo sapiens). To be noted: at 10 µM.
The target of assay [9] is Insulin receptor (Homo sapiens) (UniProt P06213). To be noted: at 1 µM.
Sequence of Insulin receptor (Homo sapiens) (P06213 28-758 limits assumed): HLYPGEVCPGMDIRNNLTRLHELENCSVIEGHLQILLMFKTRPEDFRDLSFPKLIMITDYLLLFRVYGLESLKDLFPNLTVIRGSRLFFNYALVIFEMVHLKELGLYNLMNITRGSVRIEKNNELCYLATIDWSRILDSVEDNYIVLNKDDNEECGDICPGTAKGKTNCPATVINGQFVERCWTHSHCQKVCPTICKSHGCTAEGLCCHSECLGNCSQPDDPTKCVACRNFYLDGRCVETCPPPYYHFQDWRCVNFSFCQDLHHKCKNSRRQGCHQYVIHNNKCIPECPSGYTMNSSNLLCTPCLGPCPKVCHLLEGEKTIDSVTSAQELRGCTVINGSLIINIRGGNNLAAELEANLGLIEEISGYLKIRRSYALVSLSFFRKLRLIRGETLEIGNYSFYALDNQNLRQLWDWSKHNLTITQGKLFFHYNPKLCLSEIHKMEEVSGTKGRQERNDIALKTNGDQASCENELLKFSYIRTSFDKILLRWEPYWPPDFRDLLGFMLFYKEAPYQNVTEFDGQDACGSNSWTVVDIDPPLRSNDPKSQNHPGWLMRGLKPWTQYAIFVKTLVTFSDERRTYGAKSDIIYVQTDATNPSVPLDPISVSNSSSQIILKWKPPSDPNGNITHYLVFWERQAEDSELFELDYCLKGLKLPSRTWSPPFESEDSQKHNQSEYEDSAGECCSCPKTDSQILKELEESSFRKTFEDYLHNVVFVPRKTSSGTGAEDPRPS
Sequence of Insulin receptor (Homo sapiens) (P06213 763-1382 limits assumed): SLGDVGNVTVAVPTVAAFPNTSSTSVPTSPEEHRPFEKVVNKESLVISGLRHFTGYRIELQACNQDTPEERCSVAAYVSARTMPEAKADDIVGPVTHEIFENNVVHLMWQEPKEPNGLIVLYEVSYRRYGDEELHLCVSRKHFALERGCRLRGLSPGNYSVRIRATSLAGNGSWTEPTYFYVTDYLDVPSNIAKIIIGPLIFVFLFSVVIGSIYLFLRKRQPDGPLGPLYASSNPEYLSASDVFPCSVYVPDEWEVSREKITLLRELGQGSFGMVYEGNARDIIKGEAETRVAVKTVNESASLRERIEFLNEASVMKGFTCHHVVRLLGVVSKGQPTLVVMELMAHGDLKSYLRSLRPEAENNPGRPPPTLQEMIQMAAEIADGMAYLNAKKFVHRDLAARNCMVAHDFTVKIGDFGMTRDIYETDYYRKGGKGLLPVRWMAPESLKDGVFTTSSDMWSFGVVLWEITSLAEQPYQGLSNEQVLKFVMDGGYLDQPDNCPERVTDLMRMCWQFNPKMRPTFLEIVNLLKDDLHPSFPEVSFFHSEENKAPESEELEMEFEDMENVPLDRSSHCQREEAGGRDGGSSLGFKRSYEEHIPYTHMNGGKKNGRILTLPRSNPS

As to `O=C1Nc2ccccc2/C1=C1/Nc2ccccc2/C1=N\OCCC(O)CO` (centres undefined), the residual activity (commonly the signal under treatment as a percentage of the control signal) in assay [1] amounted to 77%; in assay [2], 64%; in assay [3], 10%; in assay [4], 10%; in assay [5], 82%; in assay [6], 46%. The residual activity in [7] amounted to 104%; in assay [8], 66%; in assay [9] it was 17%.
